Data from PubChem BioAssay (NCI).
This is part of a sample that, as a whole, favours compounds with a hit. Of some 83,000 tested, about 20% had one in any assay.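 Assay: single dose, 48 h. Readout: percent growth (0 = no net growth; negative = cell death). Active: <10.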 Unmarked numbers belong to inactive results. Activity calls are given as the source filed them.

Tests used:
Assay in all cases: NCI-60 one-dose screen, 48 h (100 = growth as untreated, 0 = no growth, -100 = all killed)
[1] = test system: HCT-15 colon; settings: 10 µM unless noted
[2] = test system: HT29 colon; settings: 10 µM unless noted
[3] = test system: SNB-19 CNS; settings: 10 µM unless noted
[4] = test system: U251 CNS; settings: 10 µM unless noted
[5] = test system: PC-3 prostate; settings: 10 µM unless noted
[6] = test system: SK-MEL-5 melanoma; settings: 10 µM unless noted
[7] = test system: UACC-62 melanoma; settings: 10 µM unless noted
[8] = test system: LOX IMVI melanoma; settings: 10 µM unless noted
[9] = test system: SK-MEL-28 melanoma; settings: 10 µM unless noted
[10] = test system: SNB-75 CNS; settings: 10 µM

Compound	growth [1]	growth [2]	growth [3]	growth [4]	growth [5]	growth [6]	growth [7]	growth [8]	growth [9]	growth [10]
Clc1cc2c(nn1)Nc1ccccc1S2	101%	102%	88.5%	97.3%	92.4%	95%	95.2%	98.6%	109%	–
O=C(O)c1cn(C2CC2)c2cc(N3CCN(C(=O)/C=C/c4ccc(Cl)cc4)CC3)c(F)cc2c1=O	51.6%	82.1%	82.8%	77.7%	72.6%	64.8%	61.7%	22%	66.5%	–
COc1cc2c(cc1OCCCCCn1c3ccccc3c3ccccc31)N=C[C@@H]1CCCN1C2=O	-74.3% (active)	-45.8% (active)	-49.9% (active)	-58% (active)	-41.8% (active)	-100% (active)	-90.3% (active)	-64.8% (active)	-78.8% (active)	-11.3% (active)
O=c1[nH]c(NCc2ccccc2)nc2nc(Nc3ccc(NC(=S)Nc4ccccc4)cc3)nc(-c3ccc(O)cc3O)c12	105%	125%	91.9%	87.8%	109%	113%	83%	101%	91.5%	91.7%
Cc1cc(C2=NNC(=O)Cc3cc4c(cc32)OCCO4)cc(C)c1N	31.7%	7.97% (active)	48%	36.6%	49.1%	10.2%	44.1%	39.7%	42.3%	–
Nc1ccc(C(=O)CSc2nc3ccccc3[nH]2)cc1	99.6%	110%	102%	96.9%	104%	97.9%	90.6%	106%	116%	–
O=c1ccn(-c2ncnc3nc[nH]c23)cc1	102%	109%	98.4%	95.5%	96.6%	114%	92.8%	96.3%	94.6%	80.6%
COc1cc(C2NN=C3c4ccccc4CCC32)cc(OC)c1OC (configuration not stated)	72.4%	105%	79.3%	94.7%	75.2%	72.2%	69.8%	82.4%	101%	59.8%
Cn1ccc(=O)c(S(N)(=O)=O)c1	109%	107%	95.5%	90.7%	101%	112%	95.8%	91.9%	116%	79.2%
O=[N+]([O-])c1cc(Cl)c2[nH]c3c(Cl)cc([N+](=O)[O-])cc3c2c1	11.3%	-38.3% (active)	15.9%	-22.7% (active)	4.26% (active)	-60.7% (active)	9.86% (active)	6.56% (active)	–	–
O=[N+]([O-])c1ccc(-c2cn(-c3ccccc3)c(-c3ccccc3)n2)cc1	95.2%	98.6%	36.3%	–	48.1%	128%	83.1%	94.3%	96.7%	70.7%
C/C=C(\C)C(C(=O)NC1CCCCC1)N(C(=O)C1CCc2cc(F)ccc2O1)c1ccc(Cl)cc1 (configuration not stated)	101%	98.7%	97.8%	102%	94.5%	97.2%	92.3%	94.1%	–	–
COC1=C(OC)C(=O)C(CCCCCCCCCC[P+](c2ccccc2)(c2ccccc2)c2ccccc2)=C(C)C1=O	-3.39% (active)	-10.6% (active)	-53.1% (active)	-27.2% (active)	-12.7% (active)	-100% (active)	-93% (active)	-89.6% (active)	-86.1% (active)	-44.5% (active)
COc1cccc(CC(C)=C(c2ccc(OCCN(C)C)cc2)c2ccc(OCCN(C)C)cc2)c1	-37.8% (active)	-72.7% (active)	15.2%	-77.8% (active)	15.6%	-95.1% (active)	-90.7% (active)	-84.3% (active)	–	–
Cc1cc(C2(c3cc(C)c(O)cc3C)OS(=O)(=O)c3ccccc32)c(C)cc1O	105%	92.9%	94.2%	78%	87.2%	104%	90.9%	105%	–	–
C/C(=N/NC(=S)Nc1ccccc1)c1nc2ccc(Cl)cc2[nH]1	0.555% (active)	-88.5% (active)	-33.7% (active)	–	-47.7% (active)	-97.3% (active)	-72.6% (active)	-75.8% (active)	-96.6% (active)	-75.5% (active)
O=C(/C=C\c1cccc([N+](=O)[O-])c1)/C=C/c1cccc([N+](=O)[O-])c1	73.5%	9.81% (active)	94.5%	22.6%	82.1%	100%	78.1%	-89.7% (active)	102%	94.3%
COc1cc2c(cc1OCCCN1CCN(CCCn3c4ccccc4c4ccccc43)CC1)N=C[C@@H]1CCCN1C2=O	-44.6% (active)	-17.2% (active)	-49.8% (active)	-99.1% (active)	-64.7% (active)	-100% (active)	-87.3% (active)	-91.2% (active)	-98.3% (active)	-98.9% (active)
CCO/C=N/C1=C(C#N)C(c2ccc(Cl)cc2)c2c(c3ccc(C)cc3[nH]c2=O)O1 (configuration not stated)	91.1%	80.5%	84.7%	90.3%	83.5%	87.1%	67.6%	86.8%	101%	–
CCCCCc1cc[n+](CC(=O)c2ccc([N+](=O)[O-])cc2)cc1	94.4%	21.5%	87.9%	48.4%	59.5%	22%	91.1%	45.9%	106%	89.6%
Cc1nc2cncc(C#Cc3cncc(C(=O)Nc4ccc(CN5CCN(C)CC5)c(C(F)(F)F)c4)c3)c2nc1C	8.31% (active)	3.88% (active)	49.7%	36%	25.6%	-18.1% (active)	-32% (active)	-77.9% (active)	-8.83% (active)	–
O=C1NN(C(=O)c2ccc(Cl)cc2)C(c2ccccc2)=N/C1=C\c1cn(-c2ccccc2)nc1-c1ccccc1	92.6%	87.8%	90.7%	92.4%	94.8%	79.9%	91%	97.6%	94.8%	–
O=C(Nc1ccc(Cl)c(Cl)c1)NS(=O)(=O)c1cnccc1Oc1ccc(F)cc1	73.9%	75.1%	57%	56.8%	22.2%	108%	59.2%	83.3%	94.5%	79%
Clc1ccc2c(NC3CCC(NC4CCCCC4)CC3)ccnc2c1 (configuration not stated)	29.6%	7.7% (active)	81.9%	35.8%	59.2%	18.6%	-31.3% (active)	35.6%	-10.5% (active)	79.6%
COc1ccncc1S(=O)(=O)NC(=O)Nc1ccc(Cl)c(Cl)c1	101%	102%	96.8%	94.9%	91.9%	120%	66.7%	64.9%	120%	78.3%
CCCN=C1NC(=O)/C(=C/c2nc(-c3ccc(OC)cc3)n3ccccc23)S1	84.8%	99.3%	80.8%	52.9%	85.9%	64.9%	93.1%	52.7%	111%	96.5%
O=c1[nH]c(Nc2ccc(S(=O)(=O)O)cc2)nc2nc(Nc3ccc(NC(=S)Nc4ccccc4)cc3)nc(-c3ccc(O)cc3O)c12	105%	125%	91.1%	101%	108%	114%	91.5%	96.2%	112%	96.3%
COc1cc(/C=C/C(=O)c2c(C)nc3ccccc3c2C)ccc1OCCCCOc1cc2c(cc1OC)C(=O)N1CCC[C@H]1C=N2	-79.6% (active)	-73.3% (active)	-90.1% (active)	–	-24.6% (active)	-100% (active)	-99.2% (active)	-92.2% (active)	-85.5% (active)	-100% (active)
